Here are results for 20 molecules from PubChem BioAssay (NCI).

This is part of a sample that, as a whole, favours compounds with a hit. Of some 79,000 tested, about 15% had one in any assay. Values without a mark were called inactive. Calls of active or inactive are those of the source. Rule as the data show it: active = growth inhibition above about 70%; inactive = the rest.

Experiment [1] is described as follows: NCI Yeast Anticancer Drug Screen. Data for the rad50 strain (AID 155).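 Also: 0% = growth of vehicle-only cultures of the same strain.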 Conditions: S. cerevisiae rad50 strain growth inhibition, active compounds read high; at 50.0 µM unless noted. An outline of the steps: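 Genetically altered yeast (DNA repair pathway); compound treatment; growth inhibition vs vehicle ctrl.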
Experiment [2] in a line: NCI Yeast Anticancer Drug Screen. Data for the mec2-1 strain (AID 157). Conditions: S. cerevisiae mec2-1 strain, active compounds read high; at 50.0 µM unless noted. An outline of the steps: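 Mutant yeast (mec2-1) grown with compound; growth inhibition relative to vehicle control reported.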
The nature of experiment [3]: NCI Yeast Anticancer Drug Screen. Data for the sgs1 mgt1 strain (AID 161).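 Also: 0% = growth of cultures given vehicle only.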 Conditions: S. cerevisiae sgs1 mgt1 strain, active compounds read high; at 50.0 µM unless noted. An outline of the steps: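 Growth of a repair-deficient yeast mutant was monitored after compound treatment and expressed as inhibition relative to vehicle-treated cultures.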
Experiment [4] in a line: NCI Yeast Anticancer Drug Screen. Data for the cln2 rad14 strain (AID 165).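 Also: 0% = growth equal to vehicle treated cultures.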 Conditions: S. cerevisiae cln2 rad14 strain, active compounds read high; at 50.0 µM unless noted. The method in brief:
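Readout is yeast growth inhibition versus vehicle-treated controls, using a strain with cln2 and rad14 alterations exposed to compound.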

Experiment [5] can be described thus: NCI Yeast Anticancer Drug Screen. Data for the bub3 strain (AID 167). Conditions: S. cerevisiae bub3 mutant strain, active compounds read high; at 50.0 µM unless noted. An outline of the steps:
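Yeast carrying a defined mutation is treated with each compound, and growth is compared with that of vehicle-exposed cells to give inhibition.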

Experiment [6] can be described thus: NCI Yeast Anticancer Drug Screen. Data for the mlh1 rad18 strain (AID 175). Conditions: S. cerevisiae mlh1 rad18 strain growth inhibition, active compounds read high; at 50.0 µM unless noted. An outline of the steps: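 Genetically defined yeast (DNA repair-deficient) exposed to compounds; growth inhibition determined relative to vehicle.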

For the molecule `C/C(=N/NC(N)=S)c1ccc([N+](=O)[O-])cc1`, the growth inhibition in experiment [1] was 75.7% (active); in experiment [2], -8.8%; in experiment [3] it was -8.6%; in experiment [4], -64.7%; in experiment [5], -12.4%; in experiment [6] it was -2.3%.

Regarding `O=C(Nc1ccc(F)cc1)N1CCOCC1`, the growth inhibition in experiment [1] is 1.65%; in experiment [2], -25%; in experiment [3] it was 4.3%; in experiment [4], 9.6%; in experiment [5] it was 6.8%; in experiment [6] it was -9.4%.

As to `Cc1ccccc1C(=O)C[n+]1ccccc1C`, the growth inhibition in experiment [1] is -11.8%; in experiment [2] it was 15.5%; in experiment [3] it was -5.7%; in experiment [4], -21.6%; in experiment [5], 4.1%; in experiment [6], 8.3%.

As for `CC(C)(C)C(=O)OCC1CCC(n2cnc3c(=O)[nH]c(N)nc32)O1` (stereo not given), the growth inhibition in experiment [1] is 34.3%; in experiment [2], 2.3%; in experiment [3] it was -3.65%; in experiment [4], 3.05%; in experiment [5], -2.25%; in experiment [6], 25.7%.

`COc1cc(CNc2nc3ccc(C(F)(F)F)cc3nc2-c2ccccc2)cc(OC)c1OC`: the growth inhibition in experiment [1] is -14.3%; in experiment [2], -3.05%; in experiment [3], -28.4%; in experiment [4], -10.2%; in experiment [5] it was 2.25%; in experiment [6], -4.55%.

For `CCC(C)C/C(C)=N/Nc1ccc([N+](=O)[O-])cc1[N+](=O)[O-]` (stereo not given), the growth inhibition in experiment [1] was -0.4%; in experiment [2] it was 7.85%; in experiment [3], 0.65%; in experiment [4], -16.4%; in experiment [5], 12.7%; in experiment [6], -6.25%.

Consider `CCCCCC#CC[C@@H](O)[C@@H](O)COCc1ccccc1`, for which the growth inhibition is 17.4% in experiment [1]; 8.6% in experiment [2]; 32.2% in experiment [3]; 29.2% in experiment [4]; -20.8% in experiment [5]; 9.9% in experiment [6].

With `NNC(=O)c1nnn(CCc2ccccc2)c1C(=O)NN`, the growth inhibition in experiment [1] is -1.45%; in experiment [2] it was 3.25%; in experiment [3], -1.15%; in experiment [4] it was 5.55%; in experiment [5], -9.55%; in experiment [6] it was -3.9%.

As to `N#C/C(=C\c1cc(Cl)cc(Cl)c1O)c1nc2ccccc2[nH]1`, the growth inhibition was 43% in experiment [1]; 13.7% in experiment [2]; 38.4% in experiment [3]; 11.5% in experiment [4]; 26.9% in experiment [5]; 5.65% in experiment [6].

As for `COc1ccccc1NC(=O)Oc1c(C(C)C)cccc1C(C)C`, the growth inhibition in experiment [1] was -5.35%; in experiment [2], 5.75%; in experiment [3], -3.7%; in experiment [4] it was -1.1%; in experiment [5], 20%; in experiment [6] it was -17.4%.

Regarding `Cc1ccc(S(=O)(=O)N(C)CCCC#N)cc1`, the growth inhibition in experiment [1] was -11.4%; in experiment [2], -16.3%; in experiment [3], 6.2%; in experiment [4] it was -3.1%; in experiment [5], -6.6%; in experiment [6], -19.6%.

As to `Cc1ccc2nc(-c3ccc(F)cc3)cc(C(=O)O)c2c1`, the growth inhibition in experiment [1] is 9.9%; in experiment [2] it was 2.05%; in experiment [3], 6.25%; in experiment [4], 17.9%; in experiment [5], 10.2%; in experiment [6], 26.1%.

In the case of `N#CC(C(=S)Nc1ccccc1)=C1Nc2ccccc2N1`, the growth inhibition is 7.2% in experiment [1]; -36.2% in experiment [2]; -18.1% in experiment [3]; -2.65% in experiment [4]; -20.1% in experiment [5]; -22.8% in experiment [6].

Turning to `O=C1CSC(c2cccc([N+](=O)[O-])c2)N1c1nncs1` (stereo not given), the growth inhibition in experiment [1] was 8.55%; in experiment [2] it was 11.7%; in experiment [3], 6.8%; in experiment [4] it was 5.15%; in experiment [5] it was 3.4%; in experiment [6], 5.5%.

Take `Cc1cc(CSC(=N)N)c(CSC(=N)N)cc1C`: the growth inhibition in experiment [1] is 9.75%; in experiment [2], -3.85%; in experiment [3] it was -2.45%; in experiment [4], -4.25%; in experiment [5] it was 4.65%; in experiment [6], 2.05%.

Take `O=S(=O)(Nc1nccs1)c1ccc(NCc2c3ccccc3nc3cc(Cl)ccc23)cc1`: the growth inhibition was 13.3% in experiment [1]; 3.15% in experiment [2]; 9.75% in experiment [3]; -6.65% in experiment [4]; -0.2% in experiment [5]; 25.8% in experiment [6].

On to `O=C(O)C1C2CCCC21` (stereo not given), for which the growth inhibition was -10.8% in experiment [1]; 30.2% in experiment [2]; -4.75% in experiment [3]; 25.9% in experiment [4]; 2% in experiment [5]; 0.8% in experiment [6].

As to `CCOC(=O)C(c1ccc2c(c1)OCO2)C1(NC(=O)c2ccccc2)C(=O)C(C(=O)OC)C(=O)C1C(=O)OC` (stereo not given), the growth inhibition in experiment [1] is 16.5%; in experiment [2] it was 6.15%; in experiment [3], -6.7%; in experiment [4] it was 10%; in experiment [5], 1.4%; in experiment [6] it was 10.9%.

Consider `COc1ccc(C2=C(c3ccccc3)C(=O)C3(c4ccccc4)CC23c2ccc(OC)cc2)cc1` (stereo not given), for which the growth inhibition in experiment [1] was -1.25%; in experiment [2] it was 17.6%; in experiment [3], 15.5%; in experiment [4], 1.85%; in experiment [5], 1.15%; in experiment [6], 4.7%.

`CCOc1ccc(/C=C/C(=O)c2sc(NNC(C)=O)nc2C)cc1`: the growth inhibition in experiment [1] was 20.1%; in experiment [2], 25.1%; in experiment [3] it was -11.6%; in experiment [4], 12.7%; in experiment [5], 25.9%; in experiment [6], 22.4%.
